Key:
Experiment in all cases: log2 ratio of Biotin-Ahx-Ub-VS probe labelling (fragment/DMSO); higher = less target engagement (more negative = stronger competition), active = hit call of the paper (q ≤ 0.05, log2 ratio ≤ -1)
Settings in all cases: compound concentration: 200 uM; treatment time: 3 h
USP19 = target: T1, USP19 (UniProt O94966)
T1 sequence (whole entry): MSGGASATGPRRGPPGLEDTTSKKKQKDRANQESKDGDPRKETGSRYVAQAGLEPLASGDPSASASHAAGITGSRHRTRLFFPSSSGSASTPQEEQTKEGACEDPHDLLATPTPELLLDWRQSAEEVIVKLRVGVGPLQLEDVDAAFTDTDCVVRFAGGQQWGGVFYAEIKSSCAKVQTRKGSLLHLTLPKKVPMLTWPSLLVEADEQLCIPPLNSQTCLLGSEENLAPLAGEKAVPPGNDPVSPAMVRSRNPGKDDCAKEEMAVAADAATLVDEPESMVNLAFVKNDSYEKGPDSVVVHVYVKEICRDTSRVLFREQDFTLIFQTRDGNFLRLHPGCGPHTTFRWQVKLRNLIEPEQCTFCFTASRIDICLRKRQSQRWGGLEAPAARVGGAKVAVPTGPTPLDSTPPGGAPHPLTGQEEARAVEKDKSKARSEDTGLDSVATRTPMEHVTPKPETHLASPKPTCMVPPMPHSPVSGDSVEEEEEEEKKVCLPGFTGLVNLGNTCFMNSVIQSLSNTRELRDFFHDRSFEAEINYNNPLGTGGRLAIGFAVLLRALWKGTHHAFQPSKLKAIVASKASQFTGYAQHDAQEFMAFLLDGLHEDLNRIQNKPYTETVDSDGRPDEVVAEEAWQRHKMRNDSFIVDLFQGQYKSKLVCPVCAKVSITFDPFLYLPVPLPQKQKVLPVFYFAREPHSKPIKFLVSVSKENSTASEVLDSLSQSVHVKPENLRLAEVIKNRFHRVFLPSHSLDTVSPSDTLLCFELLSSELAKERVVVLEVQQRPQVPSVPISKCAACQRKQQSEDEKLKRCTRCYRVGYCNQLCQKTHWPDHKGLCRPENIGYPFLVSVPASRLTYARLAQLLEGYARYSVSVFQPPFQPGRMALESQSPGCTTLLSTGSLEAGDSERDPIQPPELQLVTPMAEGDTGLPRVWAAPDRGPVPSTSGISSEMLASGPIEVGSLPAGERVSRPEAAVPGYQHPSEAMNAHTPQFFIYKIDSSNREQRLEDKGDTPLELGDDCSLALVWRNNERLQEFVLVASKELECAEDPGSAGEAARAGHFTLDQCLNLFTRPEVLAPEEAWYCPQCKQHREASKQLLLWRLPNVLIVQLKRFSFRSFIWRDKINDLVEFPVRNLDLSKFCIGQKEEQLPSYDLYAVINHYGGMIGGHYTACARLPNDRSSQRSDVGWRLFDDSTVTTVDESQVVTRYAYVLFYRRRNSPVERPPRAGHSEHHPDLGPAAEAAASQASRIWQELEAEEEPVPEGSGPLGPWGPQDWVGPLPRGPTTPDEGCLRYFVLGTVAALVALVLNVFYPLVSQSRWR
In short: (§1)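 Average log2 ratios of fragment over vehicle were obtained by unpaired t-test from global-median-normalised Spectronaut label-free quantities. Proteins with ≥2 unique peptides were included. HEK293T lysate (495 µg per sample) was treated in triplicate with fragment at 200 µM or vehicle for 3 h, then with Biotin-Ahx-Ub-VS at 0.5 µM final for 1 h, and labelled DUBs were NeutrAvidin-enriched and run by diaPASEF LC-MS/MS.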

USP22 = target: T2, USP22 (UniProt Q9UPT9)
T2 sequence (whole entry): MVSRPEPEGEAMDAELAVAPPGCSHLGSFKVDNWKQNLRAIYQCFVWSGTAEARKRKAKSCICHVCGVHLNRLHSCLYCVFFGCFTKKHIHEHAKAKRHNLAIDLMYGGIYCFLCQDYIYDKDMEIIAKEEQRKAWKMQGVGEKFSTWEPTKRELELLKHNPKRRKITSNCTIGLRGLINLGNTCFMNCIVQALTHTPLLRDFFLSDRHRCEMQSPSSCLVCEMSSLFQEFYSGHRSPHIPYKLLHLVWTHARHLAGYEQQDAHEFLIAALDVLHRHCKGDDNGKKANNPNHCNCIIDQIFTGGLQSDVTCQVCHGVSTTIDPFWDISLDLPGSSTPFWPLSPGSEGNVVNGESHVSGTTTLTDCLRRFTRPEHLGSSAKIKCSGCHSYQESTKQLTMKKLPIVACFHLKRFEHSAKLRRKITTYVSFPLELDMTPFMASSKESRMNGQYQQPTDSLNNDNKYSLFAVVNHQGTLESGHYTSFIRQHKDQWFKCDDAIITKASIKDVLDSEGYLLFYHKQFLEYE
In short: as §1

USP24 = USP24 (UniProt Q9UPU5)
Chain of USP24 (Q9UPU5 whole entry): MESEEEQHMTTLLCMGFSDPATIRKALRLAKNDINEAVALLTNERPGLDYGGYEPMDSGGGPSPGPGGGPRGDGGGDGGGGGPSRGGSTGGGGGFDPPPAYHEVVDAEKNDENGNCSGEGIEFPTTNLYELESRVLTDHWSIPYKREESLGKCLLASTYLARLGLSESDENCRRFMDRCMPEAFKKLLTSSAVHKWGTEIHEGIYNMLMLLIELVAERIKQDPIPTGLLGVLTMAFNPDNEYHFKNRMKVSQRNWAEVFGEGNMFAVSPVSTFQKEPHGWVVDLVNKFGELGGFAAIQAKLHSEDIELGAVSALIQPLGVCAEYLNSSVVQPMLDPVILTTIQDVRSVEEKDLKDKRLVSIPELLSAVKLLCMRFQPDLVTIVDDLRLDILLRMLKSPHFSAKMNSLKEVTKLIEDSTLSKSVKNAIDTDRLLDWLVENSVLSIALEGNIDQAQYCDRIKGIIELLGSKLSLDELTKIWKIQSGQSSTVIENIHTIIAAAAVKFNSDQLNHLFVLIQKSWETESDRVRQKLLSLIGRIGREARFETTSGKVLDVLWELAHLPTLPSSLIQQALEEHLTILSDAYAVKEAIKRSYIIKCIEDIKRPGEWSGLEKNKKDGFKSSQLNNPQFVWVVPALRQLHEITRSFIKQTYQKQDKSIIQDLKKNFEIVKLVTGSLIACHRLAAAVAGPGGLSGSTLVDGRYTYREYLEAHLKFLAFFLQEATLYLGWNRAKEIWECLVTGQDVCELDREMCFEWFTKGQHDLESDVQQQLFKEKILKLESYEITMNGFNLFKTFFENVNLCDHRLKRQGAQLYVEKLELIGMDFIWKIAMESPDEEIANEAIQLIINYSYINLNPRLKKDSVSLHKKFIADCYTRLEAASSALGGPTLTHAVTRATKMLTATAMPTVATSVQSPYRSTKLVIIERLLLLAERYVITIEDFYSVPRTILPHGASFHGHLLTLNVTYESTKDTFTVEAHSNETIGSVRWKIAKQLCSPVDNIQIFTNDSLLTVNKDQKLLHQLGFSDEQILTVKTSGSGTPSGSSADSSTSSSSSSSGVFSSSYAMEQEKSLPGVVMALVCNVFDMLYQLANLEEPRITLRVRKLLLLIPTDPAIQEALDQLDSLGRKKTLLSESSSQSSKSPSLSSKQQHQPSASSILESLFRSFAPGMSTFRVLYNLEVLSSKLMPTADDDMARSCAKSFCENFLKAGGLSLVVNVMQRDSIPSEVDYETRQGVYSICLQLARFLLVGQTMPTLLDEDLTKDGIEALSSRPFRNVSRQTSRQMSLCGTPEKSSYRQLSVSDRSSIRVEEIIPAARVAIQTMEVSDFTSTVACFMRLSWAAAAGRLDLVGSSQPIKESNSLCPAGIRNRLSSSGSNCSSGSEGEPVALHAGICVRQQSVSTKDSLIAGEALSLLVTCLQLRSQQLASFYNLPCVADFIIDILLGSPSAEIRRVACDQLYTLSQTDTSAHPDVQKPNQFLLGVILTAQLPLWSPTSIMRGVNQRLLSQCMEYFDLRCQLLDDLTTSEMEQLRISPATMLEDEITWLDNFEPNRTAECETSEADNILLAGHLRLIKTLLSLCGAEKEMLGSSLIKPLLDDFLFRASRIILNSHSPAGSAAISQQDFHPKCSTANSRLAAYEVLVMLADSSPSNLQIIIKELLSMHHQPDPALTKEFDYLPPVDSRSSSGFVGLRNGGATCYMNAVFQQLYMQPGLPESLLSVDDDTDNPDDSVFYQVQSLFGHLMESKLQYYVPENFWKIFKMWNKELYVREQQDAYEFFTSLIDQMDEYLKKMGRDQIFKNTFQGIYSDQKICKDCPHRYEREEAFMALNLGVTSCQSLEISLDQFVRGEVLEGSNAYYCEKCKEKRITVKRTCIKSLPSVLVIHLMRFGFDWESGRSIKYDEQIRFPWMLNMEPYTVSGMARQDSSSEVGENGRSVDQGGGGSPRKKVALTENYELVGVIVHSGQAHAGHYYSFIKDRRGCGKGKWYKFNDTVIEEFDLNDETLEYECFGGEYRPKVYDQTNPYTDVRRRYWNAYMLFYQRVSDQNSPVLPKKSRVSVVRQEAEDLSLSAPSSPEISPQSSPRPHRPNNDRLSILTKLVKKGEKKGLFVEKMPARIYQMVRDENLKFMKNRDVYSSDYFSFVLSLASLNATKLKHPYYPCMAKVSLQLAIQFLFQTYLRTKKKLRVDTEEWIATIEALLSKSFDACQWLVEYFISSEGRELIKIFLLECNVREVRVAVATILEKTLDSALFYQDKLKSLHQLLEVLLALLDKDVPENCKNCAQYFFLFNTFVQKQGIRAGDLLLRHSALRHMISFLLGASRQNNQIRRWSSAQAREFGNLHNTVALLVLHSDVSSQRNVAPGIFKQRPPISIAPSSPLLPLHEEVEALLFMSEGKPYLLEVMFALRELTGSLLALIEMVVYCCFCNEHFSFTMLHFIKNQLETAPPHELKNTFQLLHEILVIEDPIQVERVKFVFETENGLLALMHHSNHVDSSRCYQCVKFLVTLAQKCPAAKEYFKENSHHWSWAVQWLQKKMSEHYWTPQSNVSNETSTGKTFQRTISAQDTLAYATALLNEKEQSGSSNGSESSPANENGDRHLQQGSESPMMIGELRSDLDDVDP
In short: as §1

USP25 = target: T3, USP25 (UniProt Q9UHP3)
T3 sequence (whole entry): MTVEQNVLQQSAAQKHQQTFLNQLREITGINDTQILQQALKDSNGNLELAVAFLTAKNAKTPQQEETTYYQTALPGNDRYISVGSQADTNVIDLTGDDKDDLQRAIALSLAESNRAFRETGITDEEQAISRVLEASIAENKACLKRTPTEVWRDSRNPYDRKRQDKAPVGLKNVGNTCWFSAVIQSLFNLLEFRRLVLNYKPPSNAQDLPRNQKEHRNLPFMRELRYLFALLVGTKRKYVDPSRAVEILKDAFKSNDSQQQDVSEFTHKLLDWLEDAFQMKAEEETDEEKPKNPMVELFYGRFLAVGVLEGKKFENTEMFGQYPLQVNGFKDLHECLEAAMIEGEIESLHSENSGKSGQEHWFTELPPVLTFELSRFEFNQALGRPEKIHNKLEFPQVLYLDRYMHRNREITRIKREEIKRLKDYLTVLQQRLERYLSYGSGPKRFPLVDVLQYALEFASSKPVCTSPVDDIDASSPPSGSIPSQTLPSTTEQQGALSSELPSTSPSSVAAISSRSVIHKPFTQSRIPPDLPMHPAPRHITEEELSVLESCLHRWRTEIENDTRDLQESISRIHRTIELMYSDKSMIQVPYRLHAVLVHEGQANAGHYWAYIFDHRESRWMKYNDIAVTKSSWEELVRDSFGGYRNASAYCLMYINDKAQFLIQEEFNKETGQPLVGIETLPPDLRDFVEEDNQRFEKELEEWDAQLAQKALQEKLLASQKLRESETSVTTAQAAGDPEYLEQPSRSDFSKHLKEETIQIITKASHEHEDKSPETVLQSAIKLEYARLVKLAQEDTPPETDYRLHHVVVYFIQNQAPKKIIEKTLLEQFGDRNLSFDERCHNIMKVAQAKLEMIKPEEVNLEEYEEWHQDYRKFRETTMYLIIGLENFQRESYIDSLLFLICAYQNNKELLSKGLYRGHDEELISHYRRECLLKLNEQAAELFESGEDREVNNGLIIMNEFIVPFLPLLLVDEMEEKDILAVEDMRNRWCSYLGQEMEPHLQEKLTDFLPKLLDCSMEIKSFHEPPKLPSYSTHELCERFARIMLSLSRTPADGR
In short: as §1

USP28 = target: T4, USP28 (UniProt Q96RU2)
T4 sequence (whole entry): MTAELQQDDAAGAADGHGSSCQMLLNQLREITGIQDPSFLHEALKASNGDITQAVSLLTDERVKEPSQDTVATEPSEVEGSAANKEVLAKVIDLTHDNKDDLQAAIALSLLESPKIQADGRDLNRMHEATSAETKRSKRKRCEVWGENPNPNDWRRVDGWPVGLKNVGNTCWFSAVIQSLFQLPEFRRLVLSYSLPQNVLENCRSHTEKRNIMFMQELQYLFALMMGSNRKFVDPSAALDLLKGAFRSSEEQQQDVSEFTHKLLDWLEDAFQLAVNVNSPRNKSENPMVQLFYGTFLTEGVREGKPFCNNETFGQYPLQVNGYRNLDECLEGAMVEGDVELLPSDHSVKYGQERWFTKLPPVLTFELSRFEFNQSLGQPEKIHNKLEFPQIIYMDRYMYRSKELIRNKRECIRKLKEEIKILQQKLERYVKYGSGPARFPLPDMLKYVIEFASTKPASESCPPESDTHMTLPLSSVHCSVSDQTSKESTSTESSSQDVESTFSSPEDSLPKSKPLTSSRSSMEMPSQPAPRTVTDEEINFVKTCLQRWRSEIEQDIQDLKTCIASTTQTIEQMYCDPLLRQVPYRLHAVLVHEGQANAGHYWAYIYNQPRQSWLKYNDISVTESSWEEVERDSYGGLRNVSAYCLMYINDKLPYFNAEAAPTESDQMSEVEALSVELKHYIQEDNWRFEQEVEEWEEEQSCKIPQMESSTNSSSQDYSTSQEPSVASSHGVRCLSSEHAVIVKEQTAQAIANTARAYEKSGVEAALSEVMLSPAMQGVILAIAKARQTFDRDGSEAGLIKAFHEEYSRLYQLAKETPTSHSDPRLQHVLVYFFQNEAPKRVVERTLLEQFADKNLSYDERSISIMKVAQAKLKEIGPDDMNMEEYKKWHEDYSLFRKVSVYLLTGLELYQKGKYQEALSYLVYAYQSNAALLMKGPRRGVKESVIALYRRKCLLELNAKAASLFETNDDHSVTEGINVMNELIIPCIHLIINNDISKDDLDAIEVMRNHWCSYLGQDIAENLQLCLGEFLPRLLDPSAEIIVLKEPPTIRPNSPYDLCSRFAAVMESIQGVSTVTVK
In short: as §1

Measured: log2 ratio of Biotin-Ahx-Ub-VS probe labelling

Cc1cc(C2CCCN2C(=O)CCl)nn1C.Cl (stereo not given)
inactive: USP19 -0.282 | USP22 -0.312 | USP24 -0.202 | USP25 -0.257 | USP28 -0.271

Source: the supplement of paper PMC11732987, “Enantioselective OTUD7B fragment discovery through chemoproteomics screening and high-throughput optimisation” (Communications Chemistry, 2025)
